Reference: publication PMC5540273 (PLoS ONE, 2017)
Read-outs that look alike come from different tables or passages of the source.

What was measured:
DCAMKL2 = test system: T1, DCAMKL2; conditions: concentration: 1 μM,replicates: in singlicate; n = 1
T1 construct: gene DCLK2

DCAMKL3 = test system: T2, DCAMKL3; conditions: concentration: 1 μM,replicates: in singlicate; n = 1
T2 construct: gene DCLK3

DDR1 = conditions: concentration: 1 μM,replicates: in singlicate; n = 1
DDR2 = conditions: concentration: 1 μM,replicates: in singlicate; n = 1
DLK = test system: T3, DLK; conditions: concentration: 1 μM,replicates: in singlicate; n = 1
T3 construct: gene MAP3K12

DMPK2 = test system: T4, DMPK2; conditions: concentration: 1 μM,replicates: in singlicate; n = 1
T4 construct: gene CDC42BPG

DMPK = conditions: concentration: 1 μM,replicates: in singlicate; n = 1
DRAK1 = test system: T5, DRAK1; conditions: concentration: 1 μM,replicates: in singlicate; n = 1
T5 construct: gene STK17A

DRAK2 = test system: T6, DRAK2; conditions: n = 1
T6 construct: gene STK17B

DYRK1A = conditions: concentration: 1 μM,replicates: in singlicate; n = 1
DYRK1B = conditions: concentration: 1 μM,replicates: in singlicate; n = 1
DYRK2 = conditions: concentration: 1 μM,replicates: in singlicate; n = 1
EGFR = conditions: concentration: 1 μM,replicates: in singlicate; n = 1
EIF2AK1 = conditions: concentration: 1 μM,replicates: in singlicate; n = 1
EPHA1 = conditions: concentration: 1 μM,replicates: in singlicate; n = 1
EPHA2 = conditions: concentration: 1 μM,replicates: in singlicate; n = 1
EPHA3 = conditions: concentration: 1 μM,replicates: in singlicate; n = 1
EPHA4 = conditions: concentration: 1 μM,replicates: in singlicate; n = 1
EPHA5 = conditions: concentration: 1 μM,replicates: in singlicate; n = 1
EPHA6 = conditions: concentration: 1 μM,replicates: in singlicate; n = 1
[1] = concentration: 1 μM,replicates: in singlicate
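Further: KINOMEscan kinase panel screen.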

CCCC(=O)Nc1n[nH]c2ncccc12 [SB-601436]
%Inh (DCAMKL2): 0% | %Inh (DCAMKL3): 0% | %Inh (DDR1): 0% | %Inh (DDR2): 0% | %Inh (DLK): 0% | %Inh (DMPK2): 0% | %Inh (DMPK): 0% | %Inh (DRAK1): 2% | %Inh (DRAK2; [1]): 0% | %Inh (DYRK1A): 0% | %Inh (DYRK1B): 0% | %Inh (DYRK2): 2% | %Inh (EGFR): 11% | %Inh (EIF2AK1): 0% | %Inh (EPHA1): 8% | %Inh (EPHA2): 0% | %Inh (EPHA3): 0% | %Inh (EPHA4): 14% | %Inh (EPHA5): 0% | %Inh (EPHA6): 25%

CNC(=O)c1ccccc1Nc1nc(Nc2cccc(CS(C)(=O)=O)c2)ncc1C.O=CO [GSK1520489]
%Inh (DCAMKL2): 15% | %Inh (DCAMKL3): 0% | %Inh (DDR1): 99.9% | %Inh (DDR2): 95.9% | %Inh (DLK): 96.6% | %Inh (DMPK2): 0% | %Inh (DMPK): 0% | %Inh (DRAK1): 91.6% | %Inh (DRAK2; [1]): 5% | %Inh (DYRK1A): 95.6% | %Inh (DYRK1B): 83% | %Inh (DYRK2): 97% | %Inh (EGFR): 99% | %Inh (EIF2AK1): 0% | %Inh (EPHA1): 99.6% | %Inh (EPHA2): 99.1% | %Inh (EPHA3): 91.8% | %Inh (EPHA4): 88% | %Inh (EPHA5): 93% | %Inh (EPHA6): 90%

CC(=O)Nc1ccc(-c2cc3ncnc(SCC(=O)O)c3s2)cc1
%Inh (DCAMKL2): 24% | %Inh (DCAMKL3): 12% | %Inh (DDR1): 0% | %Inh (DDR2): 10% | %Inh (DLK): 2% | %Inh (DMPK2): 0% | %Inh (DMPK): 7% | %Inh (DRAK1): 97.9% | %Inh (DRAK2; 1 µM): 100% | %Inh (DYRK1A): 66% | %Inh (DYRK1B): 22% | %Inh (DYRK2): 39% | %Inh (EGFR): 2% | %Inh (EIF2AK1): 0% | %Inh (EPHA1): 28% | %Inh (EPHA2): 0% | %Inh (EPHA3): 0% | %Inh (EPHA4): 19% | %Inh (EPHA5): 7% | %Inh (EPHA6): 22%

CN(c1cccc(CNc2nc(Nc3ccc4c(c3)CC(=O)N4)ncc2C(F)(F)F)c1)S(C)(=O)=O
%Inh (DCAMKL2): 9% | %Inh (DCAMKL3): 86% | %Inh (DDR1): 43% | %Inh (DDR2): 3% | %Inh (DLK): 4% | %Inh (DMPK2): 0% | %Inh (DMPK): 0% | %Inh (DRAK1): 99.4% | %Inh (DRAK2; [1]): 97.5% | %Inh (DYRK1A): 74% | %Inh (DYRK1B): 57% | %Inh (DYRK2): 28% | %Inh (EGFR): 3% | %Inh (EIF2AK1): 0% | %Inh (EPHA1): 3% | %Inh (EPHA2): 0% | %Inh (EPHA3): 22% | %Inh (EPHA4): 1% | %Inh (EPHA5): 0% | %Inh (EPHA6): 0%

CC(=O)Nc1nc2cnc(Nc3cc(NC(=O)c4cccc(CC(C)(C)C#N)c4)ccc3C)nc2s1
%Inh (DCAMKL2): 5% | %Inh (DCAMKL3): 0% | %Inh (DDR1): 100% | %Inh (DDR2): 97.2% | %Inh (DLK): 26% | %Inh (DMPK2): 2% | %Inh (DMPK): 0% | %Inh (DRAK1): 0% | %Inh (DRAK2; [1]): 0% | %Inh (DYRK1A): 0% | %Inh (DYRK1B): 31% | %Inh (DYRK2): 0% | %Inh (EGFR): 0% | %Inh (EIF2AK1): 30% | %Inh (EPHA1): 0% | %Inh (EPHA2): 84% | %Inh (EPHA3): 65% | %Inh (EPHA4): 54% | %Inh (EPHA5): 21% | %Inh (EPHA6): 38%

Nc1nccc(-c2ccc3c(N)n[nH]c3c2)n1 [GSK1034945]
%Inh (DCAMKL2): 0% | %Inh (DCAMKL3): 36% | %Inh (DDR1): 0% | %Inh (DDR2): 0% | %Inh (DLK): 1% | %Inh (DMPK2): 2% | %Inh (DMPK): 0% | %Inh (DRAK1): 98.1% | %Inh (DRAK2; [1]): 89% | %Inh (DYRK1A): 99.6% | %Inh (DYRK1B): 75% | %Inh (DYRK2): 93.1% | %Inh (EGFR): 24% | %Inh (EIF2AK1): 4% | %Inh (EPHA1): 11% | %Inh (EPHA2): 0% | %Inh (EPHA3): 0% | %Inh (EPHA4): 0% | %Inh (EPHA5): 0% | %Inh (EPHA6): 0%

O=c1[nH]cc(-c2ccc(O)cc2)c2sc(-c3ccncc3)cc12 [GSK1033723]
%Inh (DCAMKL2): 6% | %Inh (DCAMKL3): 5% | %Inh (DDR1): 0% | %Inh (DDR2): 25% | %Inh (DLK): 12% | %Inh (DMPK2): 17% | %Inh (DMPK): 78% | %Inh (DRAK1): 31% | %Inh (DRAK2; [1]): 0% | %Inh (DYRK1A): 90% | %Inh (DYRK1B): 84% | %Inh (DYRK2): 87% | %Inh (EGFR): 32% | %Inh (EIF2AK1): 12% | %Inh (EPHA1): 8% | %Inh (EPHA2): 10% | %Inh (EPHA3): 0% | %Inh (EPHA4): 10% | %Inh (EPHA5): 0% | %Inh (EPHA6): 6%

C[C@@H](Oc1cc(-n2cnc3cc(-c4cnn(C)c4)ccc32)sc1C(N)=O)c1ccccc1Cl [GSK580432]
%Inh (DCAMKL2): 10% | %Inh (DCAMKL3): 0% | %Inh (DDR1): 42% | %Inh (DDR2): 3% | %Inh (DLK): 29% | %Inh (DMPK2): 1% | %Inh (DMPK): 45% | %Inh (DRAK1): 6% | %Inh (DRAK2; [1]): 15% | %Inh (DYRK1A): 18% | %Inh (DYRK1B): 0% | %Inh (DYRK2): 21% | %Inh (EGFR): 28% | %Inh (EIF2AK1): 15% | %Inh (EPHA1): 19% | %Inh (EPHA2): 29% | %Inh (EPHA3): 20% | %Inh (EPHA4): 7% | %Inh (EPHA5): 0% | %Inh (EPHA6): 28%
